Bioassay records from PubChem.
This is a sample that favours compounds with a hit; in the whole collection about 5.2% have one here.
VDR inh – inhibitors of human vitamin D receptor; 0.93% of 400,000 active; Potency, µM, without a hit: max response, negative = inhibition, usual class: inhibitors; AID 504847; P11473; VDR-SRC2-3 peptide fluorescence polarization, 2 h
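Signal is fluorescence polarization, reporting how far test compounds block the interaction of VDR with the SRC2-3 coregulator peptide after a 2 h room-temperature incubation.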
TrxR1 substrate – rat thioredoxin reductase 1 substrate activity; AID 588456; O89049; Potency, µM (series often up to 114 µM), for inactives: top-dose activity change, negative = substrate turnover; purified TrxR1 substrate turnover, NADPH consumption readout; 0.01% of 390,000 active; note: nearly all actives have a fitted effect of over 50% in size
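Rat TrxR1, dispensed at 90 nM, was prereduced with 400 uM NADPH (final) for 5 min at ~22 deg C, then incubated with compound 15 min before 400 uM selenite. A first-read NADPH fluorescence drop versus no-compound background flagged substrates.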
TrxR1 inh – rat TrxR1 inhibition; AID 588453; Potency, µM (top dose mostly 114 µM), without a hit: top-dose activity change, negative = inhibition, usual class: inhibitors; 1% of 390,000 active; recombinant rTrxR1, NADPH fluorescence consumption, selenite substrate; note: nearly all actives have a fitted effect of over 65% in size
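Rat TrxR1 (90 nM in the dispensed reagent) was pre-reduced with 400 uM NADPH for 5 min at room temperature, then incubated with compound for 15 min. After 400 uM selenite was added, NADPH fluorescence (Ex 340/Em 450 nm) was followed for 8 min.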
IDH1 R132H inh – blocks human mutant IDH1 R132H enzyme; Potency, µM (highest dose often 76.6 µM), for the others: at the highest dose activity change, negative = inhibition, usual class: inhibitors; 0.093% of 390,000 active; IDH1-R132H enzyme, NADPH consumption, diaphorase/resazurin fluorescence; note: nearly all actives have a fitted effect of over 65% in size
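IDH1-R132H (0.5 ug/mL dispensed) in pH 7.5 Tris buffer was preincubated 30 min with compound, then given a substrate mix of 0.016 mM NADPH and 2 mM alpha-KG for 80 min at room temperature; remaining NADPH was read by diaphorase/resazurin fluorescence.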
PLK1 PBD block – PLK1 (human) polo-box domain binding inhibition; P53350; Plk1 PBD binding of FITC phosphopeptide, fluorescence polarization; Potency, µM, for the others: max response, negative = inhibition, actives largely listed as inhibitors; 2.8% of 360,000 active; AID 720504; note: series mostly up to about 57 µM; nearly all actives have a fitted effect of over 65% in size
Target sequence (P53350 whole entry, looked up, the tested form may be a part): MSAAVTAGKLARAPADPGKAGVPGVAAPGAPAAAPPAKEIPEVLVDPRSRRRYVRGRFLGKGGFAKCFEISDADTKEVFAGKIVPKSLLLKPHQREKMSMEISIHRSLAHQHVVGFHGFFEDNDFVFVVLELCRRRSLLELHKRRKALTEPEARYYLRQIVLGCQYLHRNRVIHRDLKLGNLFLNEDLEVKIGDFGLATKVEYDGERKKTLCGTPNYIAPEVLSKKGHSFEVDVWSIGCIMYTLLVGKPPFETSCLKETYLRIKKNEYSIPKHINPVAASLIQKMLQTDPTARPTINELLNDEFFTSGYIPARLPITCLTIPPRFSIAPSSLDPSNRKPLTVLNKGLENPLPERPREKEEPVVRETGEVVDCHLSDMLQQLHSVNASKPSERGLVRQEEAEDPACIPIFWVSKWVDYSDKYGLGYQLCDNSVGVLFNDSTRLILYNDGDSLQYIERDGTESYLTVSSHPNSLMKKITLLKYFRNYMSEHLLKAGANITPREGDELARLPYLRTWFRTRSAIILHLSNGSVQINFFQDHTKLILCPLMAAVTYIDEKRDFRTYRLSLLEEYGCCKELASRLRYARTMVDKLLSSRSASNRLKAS
Sfp inh – inhibitors of Bacillus subtilis Sfp phosphopantetheinyl transferase; Q9F4F7; Biochemical Sfp PPTase activity, qHTS; Potency, µM, without a hit: largest response in the series, negative = inhibition, usual class: inhibitors; 3.5% of 310,000 active; AID 1490;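 note: the enzyme is Sfp with the accession as filed and its product quenches rhodamine fluorescence; 0% = enzyme reaction without inhibitor and -100% = no enzyme wells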
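Fluorescence-quenching assay: 15 nM Sfp-PPTase preincubated 15 min at room temperature with compound, then 5 uM rhodamine-CoA and 12.5 uM BHQ-2-labelled YbbR peptide added. Fluorescence (ex 525/em 598 nm) read at start and after 30 min; difference gives rate.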
* marks the source's active call; other numbers are inactive results; ? = inconclusive; . = no result given; [ ] = dose if it differs, or a comment. Calls come from the whole dose curve; as a rule, active = well fitted curve in the direction sought with a large enough effect; inconclusive = small, poorly fitted or top-dose-only effect, or another doubt; inactive = no such curve, though single readings can be large; an effect the other way counts as inactive or inconclusive. Unless noted, % is set by controls: 0 for no effect and ±100 for the full control effect; potency is the fitted concentration of half-maximal effect.

SMILES	VDR inh	TrxR1 substrate	TrxR1 inh	IDH1 R132H inh	PLK1 PBD block	Sfp inh
CCOC(=O)C1CCCN(C(=O)c2ccc(CS(=O)(=O)c3ccc(C)cc3)o2)C1 (configuration not stated)	-3%	5%	?	13%	-27%	-3%
COc1cccc(NC(=O)Nc2ccncc2)c1	-9%	-1%	-8%	0%	?	-1%
Cc1ccc(C(C(=O)NC2CCCC2)N(C(=O)Cc2cccs2)c2ccc3c(c2)OCCO3)cc1 (configuration not stated)	-2%	6%	47%[57.1 µM]	?	-8%	-6%
NC(=O)c1ccc(NC(=O)COC(=O)CCC(=O)c2ccc(Cl)cc2)cc1	-12%	1%	19%	9%	24µM*	-3%
COCCNC(=O)CN(Cc1ccc2c(c1)OCO2)C(=O)CCC(=O)Nc1nccs1	?	-10%[57.1 µM]	10%[57.1 µM]	2%	3.4µM*	16%
COc1ccc(CCNC(=O)c2ccc3c(Cl)c4c(nc3c2)CCCC4)c(OC)c1	0%	3%	23%	8%	.	.
Cc1sc2nc(CSc3n[nH]c(N)n3)[nH]c(=O)c2c1C	-9%	-1%[57.1 µM]	0%[57.1 µM]	-4%	-1%	79µM*
O=C(CN1C(=O)/C(=C/c2ccco2)SC1=S)Nc1ccc(C(=O)O)c(O)c1	9%	-7%	7%	-5%	13µM*	50µM*
Cc1cccc(N2CCN(C(=O)c3ccc(N4CCCC4=O)cc3)CC2C)c1 (configuration not stated)	1%	-14%	-15%	10%	-9%	10%
Cc1ccsc1/C=N/N1CCN(Cc2ccccc2)CC1	5%	8%	18%[57.1 µM]	6%	21µM*	-8%
Nc1nc2ncccn2c1-c1ccc(F)c(F)c1	.	.	.	.	-5%	.
CCOc1ccc(S(=O)(=O)N2CCN(c3nc(-c4ccccc4)nc4ccccc34)CC2)cc1OCC	-21%	-1%	18%	.	.	.
CCOc1ccc(Nc2nc(NCC3CCCO3)c3ccccc3n2)cc1 (configuration not stated)	-3%	-4%	-2%	-3%	-7%	35µM*
CC(C)N1CSC(=S)N(Cc2ccccc2)C1	79µM*	4%	?	-1%	?	-6%
CC1CCN(c2nc3ccccc3nc2C(C#N)C(=O)NC2CCCCC2)CC1 (configuration not stated)	.	.	.	.	.	15%
Cn1c(/C(C#N)=C/c2ccc(O)cc2)nc2ccccc21	16%	-10%	-11%	-4%	4%	-7%
O=C(N/N=C/c1ccc(Br)cc1)c1cc[n+](Cc2ccccc2)cc1	-6%	-8%[57.1 µM]	16%[57.1 µM]	3%	0%	79µM*
O=S(=O)(c1ccc(SCCO)nc1)N1CCOCC1	22%	4%	28%	7%	-9%	.
O=C(NCCc1cccs1)c1ccc(Cn2c(SCc3ccc(F)cc3)nc3cccnc32)cc1	8%	19%	40%	-15%	.	.
CCCCSc1nnc2c(n1)OC(c1ccc(Br)s1)N(C(C)=O)c1ccccc1-2 (configuration not stated)	-14%	-2%	-6%	-20%	.	.
COc1cc(C(=S)N2CCN(c3ccccc3Cl)CC2)cc(O)c1O	?	2%	8%	-3%	17µM*	35µM*
CSCCC(C(=O)NC1CCCC1)n1c(C2CC2)nc2ccccc21 (configuration not stated)	.	.	.	.	-15%	.
COc1ccccc1NC(=O)CN1CCN(c2ccccn2)CC1	-7%	3%[57.1 µM]	-11%[57.1 µM]	5%	-1%	0%
Cc1ccc(SCC(=O)c2ccc(CC(=O)O)s2)cc1	-14%	-2%[57.1 µM]	1%[57.1 µM]	-3%	?	-77%
C=C(C)C(O)/C=C/c1cccc(OC)c1 (configuration not stated)	.	.	.	.	.	20%
SMILES	VDR inh	TrxR1 substrate	TrxR1 inh	IDH1 R132H inh	PLK1 PBD block	Sfp inh
Nc1ccc(N2CCCCC2)c(S(=O)(=O)Nc2ccccc2Cl)c1	-14%	-6%	7%	7%	27µM*	28µM*
CCc1nnc(NC(=O)c2ccccc2NC(=O)C2CCN(C(=O)c3ccco3)CC2)s1	-19%	5%	-8%	.	.	.
CCOc1cc(Br)cc(C(c2c(C(=O)O)[nH]c3ccccc23)c2c(C(=O)O)[nH]c3ccccc23)c1O	?	1%	?	-4%	15µM*	33%
CC(=O)c1sc2nsc(SCCN3CCCC3)c2c1N	-9%	-3%[57.1 µM]	7%[57.1 µM]	14%	7.5µM*	40µM*
CCCC(=O)N1CCOCC1c1cc(C(=O)NCc2ccccc2)no1 (configuration not stated)	.	.	.	.	-6%	.
COc1cc(-c2nn3c(Cc4ccccc4)nnc3s2)cc(OC)c1OC	-15%	21%	13%	8%	27µM*	?
CCCCCCCCCCCCCCCC(=O)C1=C(O)C(CO)OC1=O (configuration not stated)	14µM*	.	.	.	.	-8%
Cc1ccn2c(=O)cc(CSc3nnc(NC(=O)c4ccccc4Cl)s3)nc2c1	8%	-1%[57.1 µM]	11%[57.1 µM]	-15%	.	.
CCCCCCc1c(C[C@H](N)C(=O)O)o[nH]c1=O	-1%	.	.	.	.	-18%
COc1cc(NC(=O)COC(=O)CNC(=O)c2ccc(C)s2)cc(OC)c1	-12%	-2%	5%[57.1 µM]	0%	24µM*	19%
Cc1ccc(-c2nn(Cc3ccccc3)cc2/C=C/C(=O)O)cc1	-4%	-8%	-4%	10%	-9%	-10%
CC(C)(C)c1cc(NS(=O)(=O)c2ccc3c(c2)OCCO3)on1	18%	3%	16%	-5%	-4%	-2%
COc1cccc(CNc2ccc(N3CCCCC3)cc2)c1OC	-22%	-4%[57.1 µM]	?	12%	-14%	2.8µM*
Cc1ccc(Cn2cc(CCC(=O)NCc3ccccc3F)c3ccccc32)cc1	7%	-5%	9%	-9%	.	.
O=C(C[n+]1cc(-c2ccccc2)n2c1CCC2)Nc1nc(-c2ccccc2)cs1	-3%	-6%	-3%	-2%	-8%	56µM*
Cc1ccc(CN2CCOCCS2(=O)=O)cc1	.	-3%	-1%	.	.	.
CCCCCn1cnc2c(=S)nc(N)[nH]c21	-27%	-11%[57.1 µM]	-1%[2.29 µM]	-8%	?	2.5µM*
O=C(CCCN1CCOCC1)c1ccc2c(c1)OCCO2	-19%	10%	8%	-1%	-1%	7%
CC(C)N(C)CCOC(=O)c1ccccc1Br	?	6%[57.1 µM]	-5%[57.1 µM]	4%	24µM*	25%
S=c1[nH]c2ccc(Cc3ccc4[nH]c(=S)[nH]c4c3)cc2[nH]1	-13%	-6%	1%	-2%	21µM*	28µM*
